Laboratory results published in PubChem BioAssay.
The source made the active and inactive calls.

Tests used:
Albumin (Bos taurus) = Albumin (Bos taurus) (UniProt P02769); assay: compounds binding labelled BSA control protein – biochemical, small-molecule microarray, Alexa647 label, 635/667 nm fluorescence, artefact control for SMM control protein annotation, profiling panel (AID 1118); settings: BSA-A647 binding, fluorescence 635 nm, higher = more signal;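 further: score merges 667 nm emission intensity and signal-to-noise per printed compound spot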
[1] = probe aXIP binding to arrayed compounds – biochemical, NeuroSMM set, 635/667 nm fluorescence, primary screen (AID 1119); settings: small-molecule microarray, higher = more signal, called active from +8 up or from −8 down;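 further: probe is the protein aXip251-270 applied at 1 µg/mL to compound-printed slides; binding of probe to printed compounds measured as 667 nm fluorescence plus signal to noise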
[2] = probe aNOTCH3 binding on compound microarray – biochemical, small-molecule microarray, 635/667 nm fluorescence, primary screen (AID 1120); settings: higher = more signal;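 further: probe is a biotin-tagged antibody raised against NOTCH3 rather than NOTCH3 protein; score merges spot fluorescence near 667 nm with spot signal to noise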
[3] = probe aNOTCH2 binding on compound microarray – biochemical, small-molecule microarray, 635/667 nm fluorescence, primary screen (AID 1121); settings: higher = more signal;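 further: score merges feature fluorescence read at 667 nm with its signal to noise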
[4] = target: Carbonic anhydrase 2 (Homo sapiens) (UniProt P00918); assay: compounds binding carbonic anhydrase 2 – biochemical, small-molecule microarray, Alexa647-labelled CAII, profiling panel (AID 1122); settings: CAII-A647 binding fluorescence, higher = more signal
[5] = COS7 lysate on small-molecule microarray, probe aHis, 635 nm (AID 1123); settings: COS7 cell lysate, fluorescence, higher = more signal;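 further: z-score combines 667nm fluorescence intensity with signal-to-noise per printed compound spot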
[6] = probe aLAP1 signal on lysate-treated microarray – cell lysate, small-molecule microarray, COS7 lysate, primary screen (AID 1124); settings: probe aLAP1, fluorescence, higher = more signal;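 further: lysate comes from COS7 cells expressing LAP1 and is applied at 0.3 µg/mL; score merges spot fluorescence near 667 nm with signal-to-noise over triplicate slides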
Sam68 (KHDRBS1) = assay: compounds binding KHDRBS1 protein – biochemical, small-molecule microarray, 635 nm fluorescence, primary screen (AID 1125); settings: higher = more signal;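 further: score merges 667 nm channel intensity with signal to noise over triplicate slides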
[7] = test system: Chordin-like protein 2 (CHRDL2); assay: compounds binding chordin-like 2 – biochemical, small-molecule microarray, 635 nm fluorescence, primary screen (AID 1126); settings: fluorescence 635 nm, higher = more signal;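 further: printed compound slides probed with Chrdl2 protein at 4 µg/mL for 1 h at 4 C; score merges 667 nm emission intensity with signal to noise over three replicate slides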
[8] = target: Concanavalin-A (Canavalia ensiformis) (UniProt P02866); assay: compounds binding concanavalin A lectin – biochemical, small-molecule microarray, Alexa647 label, 635 nm, artefact control for SMM control protein annotation, primary screen (AID 1127); settings: ConA-A647 binding fluorescence, higher = more signal;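 further: z combines 667 nm emission intensity with signal-to-noise across three replicate slides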
Chain of Concanavalin-A (Canavalia ensiformis) (P02866 whole entry, looked up): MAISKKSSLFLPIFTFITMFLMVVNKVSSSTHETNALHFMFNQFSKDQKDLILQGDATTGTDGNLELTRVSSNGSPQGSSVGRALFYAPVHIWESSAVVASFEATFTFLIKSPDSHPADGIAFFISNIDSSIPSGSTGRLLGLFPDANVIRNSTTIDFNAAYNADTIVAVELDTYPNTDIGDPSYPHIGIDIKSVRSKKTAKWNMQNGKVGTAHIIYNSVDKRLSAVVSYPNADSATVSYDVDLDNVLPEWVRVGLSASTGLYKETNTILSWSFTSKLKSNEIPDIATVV

Chain of Albumin (Bos taurus) (P02769 whole entry, looked up): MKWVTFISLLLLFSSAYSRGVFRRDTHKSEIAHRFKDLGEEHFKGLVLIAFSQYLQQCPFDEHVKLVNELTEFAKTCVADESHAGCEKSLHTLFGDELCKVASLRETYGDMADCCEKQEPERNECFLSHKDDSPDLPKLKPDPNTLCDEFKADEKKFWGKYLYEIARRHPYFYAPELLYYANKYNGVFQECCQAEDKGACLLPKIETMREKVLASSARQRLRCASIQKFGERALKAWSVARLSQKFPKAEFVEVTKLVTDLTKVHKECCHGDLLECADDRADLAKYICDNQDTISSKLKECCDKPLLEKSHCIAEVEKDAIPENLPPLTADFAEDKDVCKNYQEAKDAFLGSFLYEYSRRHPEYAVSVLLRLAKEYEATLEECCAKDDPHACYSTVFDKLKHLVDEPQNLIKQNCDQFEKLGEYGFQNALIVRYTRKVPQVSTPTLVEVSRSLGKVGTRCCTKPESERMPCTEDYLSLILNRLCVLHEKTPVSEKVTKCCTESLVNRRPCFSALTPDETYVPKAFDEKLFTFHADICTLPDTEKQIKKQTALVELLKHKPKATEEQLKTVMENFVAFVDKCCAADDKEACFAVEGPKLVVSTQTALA

Compound	composite z-score (Albumin (Bos taurus))	composite Z-score [1]	composite z-score [2]	composite z-score [3]	composite z-score [4]	composite z-score [5]	composite z-score [6]	composite z-score (Sam68 (KHDRBS1))	composite z-score [7]	composite z-score [8]
COCCOC(=O)N1C(=O)[C@@]2(c3cc(C#CCC(C(=O)OC)C(=O)OC)ccc31)[C@H](c1ccc(OCCO)cc1)N1[C@H](c3ccccc3)[C@H](c3ccccc3)OC(=O)[C@H]1[C@@H]2C(=O)N1CCCCCCC1	0.256	2.32 (inactive)	1.77	0.597	0.604	3.41	0.986	1.3	1.3	1.1
COC(=O)C1=CC(CCCO)=CC(c2ccc(CN3CCCC3)cc2)N(Cc2sc3ccccc3c2Cl)C=C1C(=O)OC (stereo not given)	1.05	3.3 (inactive)	0.734	0.157	0.788	2.95	0.926	1.3	0.153	1.21
C=CCC(OC(C)=O)[C@@H]1[C@@H](N(Cc2cc3ccccc3o2)C(=O)Cc2ccc(OC)cc2)c2cc(OCCCO)ccc2N1C(=O)Cc1ccc2ccccc2c1 (stereo not given in full)	0.402	-0.374 (inactive)	-0.0391	-0.0424	-0.061	0.491	-0.185	-0.235	-0.563	0.3
N#Cc1ccc(C(O)C2C=CC3C(=O)N(c4ccccc4)C(=O)C3N2Nc2ccc([N+](=O)[O-])cc2)cc1 (stereo not given)	0.895	0.453 (inactive)	0.0749	0.0912	0.748	2.45	1.05	1.28	-0.558	1.23
Cc1ccc(S[C@]2(C(=O)NCCN3CCOCC3)CC(=O)N(C3CCCCC3)[C@@H]2c2ccc(CO)cc2I)cc1	0.81	0.918 (inactive)	-0.101	-0.155	0.405	2.89	-0.006	1.27	0.138	1.11
CN1C(=O)C2C=CC(C(O)c3ccc(-c4ccccc4)s3)N(Nc3ccccc3)C2C1=O (stereo not given)	0.945	0.498 (inactive)	0.403	0.135	0.714	1.94	0.32	1.24	-0.121	1.15
C=CCC(OC(C)=O)[C@@H]1[C@@H](N(Cc2cc3ccccc3o2)C(=O)Cc2ccc(OC)cc2)c2cc(OCCCO)ccc2N1C(=O)Cc1ccc(OC)cc1 (stereo not given in full)	-0.477	-0.188 (inactive)	-0.0711	-0.153	0.426	-0.188	0.107	-0.0765	0.208	-0.395
CCCCC(=C=CC[C@H](O)c1ccc(OCCO)cc1)C[C@H](O)c1ccccn1	-0.273	0.611 (inactive)	0.102	-0.0614	0.562	1.04	0.967	1.18	0.0162	0.544
CN(C)CCCCNC(=O)[C@H]1C[C@H]2C(=O)N[C@@H](Cc3ccccc3)C(=O)N2[C@H]1c1cccc(OCCO)c1	-0.598	-0.162 (inactive)	-0.199	-0.117	0.627	-0.185	-0.507	-1.16	0.739	0.696
COc1ccc(NN2C(C(O)c3cc(C(F)(F)F)cc(C(F)(F)F)c3)C=CC3C(=O)N(C4CCCCC4)C(=O)C32)cc1 (stereo not given)	0.771	-0.0097 (inactive)	1.02	0.659	0.589	1.5	0.219	1.07	0.0186	1.04
COC(=O)C1=CC(CCCO)=CC(C2CC2)N(Cc2cccc(OC(F)(F)F)c2)C=C1C(=O)OC (stereo not given)	0.896	0.816 (inactive)	-0.0039	-0.138	0.806	2.23	0.637	1.26	-0.745	0.449
C=CCC(OC(C)=O)[C@@H]1[C@@H](N(Cc2ccc(-c3cccc(C(F)(F)F)c3)o2)C(=O)Cc2ccc(OC)cc2)c2cc(OCCCO)ccc2N1C(=O)c1ccc2ccccc2n1 (stereo not given in full)	-0.739	-0.117 (inactive)	-0.0311	-0.0956	-0.165	0.516	-0.136	-1.29	0.763	-0.388
O=C1O[C@H](c2ccccc2)[C@H](c2ccccc2)N2[C@H]1[C@@H](C(=O)N1CCN(c3ncccn3)CC1)[C@]1(C(=O)Nc3ccccc31)[C@H]2c1ccc(O)cc1	0.753	0.56 (inactive)	-0.0932	-0.0438	0.672	2.48	0.445	1.29	-0.0771	1.16
O=C1OCCC=C[C@H]2OC34C=CCN(CCN5CCOCC5)C(=O)[C@H]3N(CCCO)C(=O)[C@@H]4C12 (stereo not given in full)	-0.444	1.11 (inactive)	-0.155	-0.171	0.0003	1.2	-0.0411	-0.119	-0.794	-0.112
COc1ccc(CC[C@H](O)c2cccc(OCC(=O)OC(C)(C)C)c2)cc1	0.625	0.0178 (inactive)	-0.0014	-0.0876	0.29	1.34	0.341	1.33	0.723	1.2
